Screening results deposited in PubChem by NMMLSC.
Most compounds without a hit are left out; they make up all but 1.2% or so of the library.
RGS4-Gao reg – human RGS4-Galphao interaction regulation. Multiplexed bead flow cytometry, RGS4-Galphao binding; actives lie on both sides. binding response (% of control), % at 10 µM. 220,000 tested, 0.33% active. AID 1415; in the data active = binding response below about 49% or above about 150%; inactive = in between;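 note: fluorescent Galphao activated with aluminum fluoride binding bead-coupled RGS4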
Target sequence (P09471 whole entry, looked up): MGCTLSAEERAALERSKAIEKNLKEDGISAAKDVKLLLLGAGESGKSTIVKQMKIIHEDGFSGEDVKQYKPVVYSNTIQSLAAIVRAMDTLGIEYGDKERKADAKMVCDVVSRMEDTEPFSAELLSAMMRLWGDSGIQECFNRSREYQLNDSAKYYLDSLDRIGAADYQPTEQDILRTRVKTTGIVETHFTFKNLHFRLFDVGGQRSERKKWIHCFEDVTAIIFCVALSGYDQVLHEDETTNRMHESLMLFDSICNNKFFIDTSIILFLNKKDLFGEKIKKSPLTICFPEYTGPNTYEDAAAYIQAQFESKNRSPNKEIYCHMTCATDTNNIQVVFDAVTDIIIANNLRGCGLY
RGS16-Gao – RGS16-Galphao interaction regulator (human); 220,000 tested, 0.38% active; O15492+P09471; binding response (% of control), % at 10 µM; bead-based flow cytometry RGS16-Galphao binding, fluorescence; actives lie on both sides; AID 1441;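 note: Galphao activated by GDP with aluminum fluoride before binding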
RGS7-Gao – modulates binding of RGS7 to human Galphao | binding response (% of control), % at 10 µM | 220,000 tested, 0.35% active | P09471 | Multiplexed bead flow cytometry; actives lie on both sides; in the data active = binding response below about 49% or above about 150%; inconclusive = no clear call, values can overlap the other calls; inactive = in between;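 note: fluorescent Galphao held in activated GDP-AlF4 state binding bead-coupled RGS7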
GSH bead fluor – compound fluoresces at 488/530 nm on GSH beads; fluorescence (KMESF) at 10 µM; 190,000 tested, 0.25% active; GSH beads flow cytometry, compound fluorescence 488/530 nm; stronger effect = higher value; in the data active = fluorescence above about 89;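 note: glutathione beads carrying GST-tagged Bcl family fusion proteins plus one bare bead set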
Avidin bead fluor – compound fluoresces at 488/530 nm on avidin beads | AID 1775 | fluorescence (KMESF) at 10 µM | compound fluorescence 488/530 nm, flow cytometry; stronger effect = higher value | 220,000 tested, 0.38% active; in the data active = fluorescence above about 47
RGS8-Gao reg – modulates binding of RGS8 to human Galphao | multiplexed bead flow cytometry; actives lie on both sides | response (percent of control binding), % at 10 µM | 220,000 tested, 0.34% active | AID 1423; in the data active = response below about 60% or above about 140%; inactive = in between;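 note: Galphao activated as the GDP aluminium fluoride complex binding bead-coupled RGS8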
RGS-Gao – RGS4-Galphao interaction regulator (human) | shares compounds with RGS16-Gao | multiplexed bead flow cytometry, RGS–Galpha-o binding | RGS4–Galpha-o binding response, % at 10 µM | 1,600 tested, 99% active | AID 1504;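 note: fluorescently labeled Galpha-o bound to GDP with aluminium fluoride binding biotinylated RGS beads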
Biotin-avidin – interferes with biotinylated probe binding to avidin beads | shares compounds with RGS16-Gao | streptavidin beads, fluorescein-biotin binding, flow cytometry | inhibition, % at 10 µM | 1,700 tested, under 10 active;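 active = inhibition above 50%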;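 note: median green fluorescence of gated singlet beads compared with DMSO control wells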
RGS8-Gao confirm – RGS8-Galphao interaction regulation, single point confirmation. shares compounds with RGS16-Gao. bead-based flow cytometry RGS8-Galphao binding, fluorescence; actives lie on both sides. binding response (% of control), % at 10 µM. 1,700 tested, 3% active; in the data active = binding response below about 72% or above about 130%; inactive = in between;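 note: Galphao activated as GDP AlF4 complex before binding bead RGS8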
RGS7-Gao single – confirmation of regulators of human RGS7-Galphao interaction | response (percent of control binding), % at 10 µM | bead-based flow cytometry RGS7-Galphao binding; actives lie on both sides | AID 1837 | 1,700 tested, 7.8% active | shares compounds with RGS16-Gao; in the data active = response below about 75% or above about 130%; inactive = in between;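 note: fluorescent Galphao activated with GDP and aluminum fluoride binding bead-coupled RGS7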
RGS16-Gao single – RGS16-Galphao interaction regulation, single point confirmation. response (% of control binding), % at 10 µM. shares compounds with RGS16-Gao. bead-based flow cytometry, RGS16-Galphao binding; actives lie on both sides. 1,700 tested, 4% active; in the data active = response below about 74% or above about 130%; inactive = in between;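 note: Galphao activated as the GDP aluminium fluoride complex binding bead-coupled RGS16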
RGS4-Gao confirm – RGS4-Galphao interaction regulation, single point confirmation | shares compounds with RGS16-Gao | RGS4-Galphao binding, multiplexed bead flow cytometry; actives lie on both sides | binding response (% of control), % at 10 µM | 1,700 tested, 4% active | AID 1840; in the data active = binding response below about 74% or above about 130%; inactive = in between
RGS19-Gao single – confirmation of regulators of human RGS19-Galphao interaction; shares compounds with RGS16-Gao; 1,700 tested, 5% active; bead-based flow cytometry RGS19-Galphao binding; actives lie on both sides; response (percent of control binding), % at 10 µM; in the data active = response below about 50% or above about 160%; inactive = in between
Target sequence (P09471 whole entry, looked up): as above
Target sequence (P49795 whole entry, looked up): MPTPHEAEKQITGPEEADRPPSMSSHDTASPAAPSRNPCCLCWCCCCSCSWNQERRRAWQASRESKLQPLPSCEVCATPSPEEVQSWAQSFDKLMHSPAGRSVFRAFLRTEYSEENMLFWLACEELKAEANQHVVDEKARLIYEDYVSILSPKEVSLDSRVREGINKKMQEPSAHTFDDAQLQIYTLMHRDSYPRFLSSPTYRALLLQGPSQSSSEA
Of the large screens only hits and unclear results are named; the others gave an inactive call (follow-up assays come after a bar, where shown); [ ] = dose if it differs, or a comment. Unless noted, the rule behind the calls is not given here.

Cc1c(O)c2c3c(cccc3c1O)C(=O)N(c1ccccc1)C2=O	RGS4-Gao reg 164[activator], RGS7-Gao 161[activator], RGS8-Gao reg 143[activator] | Biotin-avidin inactive | RGS8-Gao confirm inactive | RGS7-Gao single inactive | RGS16-Gao single inactive | RGS4-Gao confirm inactive | RGS19-Gao single inactive
Cc1ccnc2nc(C(=O)Nc3nc(-c4ccccn4)cs3)nn12	RGS7-Gao inconclusive
O=C(CSc1nnc(CCCO)n1-c1ccccc1)NCCc1ccccc1	RGS4-Gao reg 22, RGS16-Gao 0.4, RGS7-Gao 16, RGS8-Gao reg 8.7 | Biotin-avidin inactive | RGS8-Gao confirm inactive | RGS7-Gao single inactive | RGS16-Gao single inactive | RGS4-Gao confirm inactive | RGS19-Gao single inactive
COC(=O)[C@@]1(Cc2ccc(F)cc2)[C@H]2c3cc(C(=O)N(C)C)n(Cc4nc5ccccc5[nH]4)c3C[C@H]2CN1C(=O)c1ccccc1	none
NS(=O)(=O)c1cc(C(=O)OCC(=O)c2ccc3c(c2)OCCO3)ccc1Cl	RGS7-Gao 179[activator], Avidin bead fluor 51 | RGS-Gao 106 | Biotin-avidin inactive | RGS8-Gao confirm inactive | RGS7-Gao single inactive | RGS16-Gao single inactive | RGS4-Gao confirm inactive | RGS19-Gao single inactive
O=C(CSc1nc(O)cc(=O)n1C1CCCC1)Nc1cccc(Cl)c1Cl	none
N=C1c2ccccc2CN1NC(=O)c1cccc(S(=O)(=O)N2CCOCC2)c1	RGS16-Gao 236[activator] | RGS-Gao 116 | Biotin-avidin inactive | RGS8-Gao confirm inactive | RGS7-Gao single 165[activator] | RGS16-Gao single 126[activator] | RGS4-Gao confirm 127[activator] | RGS19-Gao single 324[activator]
CCOC(=O)C(C)Sc1ccc2nnc(CCNS(=O)(=O)c3ccc(C)cc3)n2n1 (stereo unspecified)	none
NNC(=O)CCc1ccc(S(=O)(=O)N2CCOCC2)cc1	none
Cc1cc2c3c(ccc(C)c3n1)N=CN2c1ccccc1	none (no result: RGS4-Gao reg, RGS16-Gao, RGS7-Gao, Avidin bead fluor, RGS8-Gao reg) | Biotin-avidin inactive | RGS8-Gao confirm inactive | RGS7-Gao single inactive | RGS16-Gao single inactive | RGS4-Gao confirm inactive | RGS19-Gao single inactive
CC1CN(S(=O)(=O)c2ccc(C(=O)Nc3nnc(-c4ccccn4)o3)cc2)CC(C)O1 (stereo unspecified)	RGS4-Gao reg 15, RGS16-Gao 9.5, RGS7-Gao -18, RGS8-Gao reg 12 | Biotin-avidin inactive | RGS8-Gao confirm inactive | RGS7-Gao single inactive | RGS16-Gao single inactive | RGS4-Gao confirm inactive | RGS19-Gao single inactive
CSC1=NC(=O)/C(=C\c2cccc3ccccc23)S1	RGS7-Gao 223[activator], Avidin bead fluor 200 | RGS-Gao 124 | Biotin-avidin inactive | RGS8-Gao confirm inactive | RGS7-Gao single inactive | RGS16-Gao single inactive | RGS4-Gao confirm inactive | RGS19-Gao single inactive
COc1cccc(NC(=S)N(Cc2ccc(Cl)cc2)Cc2ccc(C(=O)O)cc2)c1	none
O=C1CN(C(=O)c2ccccc2F)c2ccccc2N1	none
COC(=O)C1(Cc2ccccc2)NC(c2ccc(F)cc2)C2C(=O)N(C)C(=O)C21 (stereo unspecified)	RGS4-Gao reg 31.6, RGS16-Gao -7.0, RGS7-Gao 40.1, RGS8-Gao reg 38.2 | Biotin-avidin inactive | RGS8-Gao confirm inactive | RGS7-Gao single 63.0 | RGS16-Gao single inactive | RGS4-Gao confirm 72.4 | RGS19-Gao single inactive
Cn1c(COc2ccccc2)nnc1SCC(=O)Nc1ccc2c(c1)OCO2	RGS16-Gao -20.9 | RGS-Gao 83.3 | Biotin-avidin inactive | RGS8-Gao confirm inactive | RGS7-Gao single inactive | RGS16-Gao single inactive | RGS4-Gao confirm inactive | RGS19-Gao single inactive
NC[C@@]12CCCC1C1CCC2C1 (stereo partly specified)	none (no result: RGS4-Gao reg, RGS16-Gao, RGS7-Gao, Avidin bead fluor, RGS8-Gao reg) | Biotin-avidin inactive | RGS8-Gao confirm inactive | RGS7-Gao single inactive | RGS16-Gao single inactive | RGS4-Gao confirm inactive | RGS19-Gao single inactive
COc1cc2[nH]c(=S)nc(NC3CCCC3)c2cc1OC	none
N#CC(C(=O)OC1CCCCC1)c1nc2ccccc2nc1N1CCOCC1 (stereo unspecified)	RGS7-Gao 171[activator], Avidin bead fluor 110 | RGS-Gao 119
O=C(COc1ccc2ccccc2c1)NCCc1ccc2c(c1)OCCO2	RGS4-Gao reg 31, RGS16-Gao 113[activator], RGS8-Gao reg 106[activator] | Biotin-avidin inactive | RGS8-Gao confirm inactive | RGS7-Gao single inactive | RGS16-Gao single inactive | RGS4-Gao confirm inactive | RGS19-Gao single inactive
Cn1c(SCc2ccccc2F)nnc1-c1ccccn1	none
COC(=O)c1sc(S(=O)(=O)Nc2ccc(Br)cc2)c(C(=O)OC)c1C	none
CCCCCCNS(=O)(=O)c1ccc(NC(=O)C2CCCO2)cc1 (stereo unspecified)	none
O=C(NCCO)Nc1ccc2nc(-c3ccco3)c(-c3ccco3)nc2c1	RGS16-Gao 17, RGS7-Gao 40, RGS8-Gao reg 48 | RGS-Gao 66
Cc1ccc(-c2nnc(SCC(=O)N3CCCC3)o2)cc1C	none
CC(C)CCn1c(CN2CCN(Cc3ccccc3)CC2)nc2c1c(=O)[nH]c(=O)n2C	RGS8-Gao reg 145.0[activator] | RGS-Gao 134.9 | Biotin-avidin inactive | RGS8-Gao confirm inactive | RGS7-Gao single inactive | RGS16-Gao single inactive | RGS4-Gao confirm inactive | RGS19-Gao single inactive
COc1ccc(C2N(Cc3ccccc3)CC(=O)N2/N=C(\C)c2ccccc2)cc1 (stereo unspecified)	none
O=C(Nc1ccccc1[N+](=O)[O-])C1(c2ccccc2)CCOCC1	RGS7-Gao 334[activator], Avidin bead fluor 202 | RGS-Gao 141 | Biotin-avidin inactive | RGS8-Gao confirm inactive | RGS7-Gao single inactive | RGS16-Gao single inactive | RGS4-Gao confirm inactive | RGS19-Gao single inactive
CCOc1ccc2nc3c(cc2c1)CN(CCCO)C(=NCCOC)S3	RGS4-Gao reg -8.3, RGS16-Gao -10.3, RGS7-Gao -5.5, RGS8-Gao reg 7.0 | Biotin-avidin inactive | RGS8-Gao confirm inactive | RGS7-Gao single inactive | RGS16-Gao single inactive | RGS4-Gao confirm inactive | RGS19-Gao single inactive
CCn1c(O)c(/C=N/N=C/c2ccccc2)c2ccc(C3=NNC(=O)CC3)cc21	none (no result: RGS4-Gao reg, RGS16-Gao, RGS7-Gao, Avidin bead fluor, RGS8-Gao reg) | Biotin-avidin inactive | RGS8-Gao confirm inactive | RGS7-Gao single inactive | RGS16-Gao single inactive | RGS4-Gao confirm inactive | RGS19-Gao single inactive
O=C(CSc1ncnc2sc3c(c12)CCC3)Nc1ccccc1C(=O)O	RGS7-Gao inconclusive (no result: GSH bead fluor)
